Inconclusive results are not listed. Unmarked numbers belong to inactive results. Calls of active or inactive are those of the source. The call rests on the fitted dose curve; in most records, active means well fitted cell-killing curve with a large enough effect; inconclusive means small, poorly fitted or top-dose-only effect, or effect the other way; inactive means flat fitted curve, though single readings scatter.

Assay in all cases: Primary qHTS to identify gynecologic anti-cancer compounds using libraries of approved drugs and bioactive compounds (AID 1345084); further: nearly all actives have a fitted effect of over 55% in size
In general terms: In qHTS, concentration-response curves come from the screen itself.

Assay [1] deals with CASKI. To be noted: Gynecologic cancer cell panel viability, ATPlite luminescence, 48 h; series mostly up to 57.5 µM. In a few lines:
(§1)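 In this quantitative HTS, cell killing is estimated from loss of ATP-dependent luciferase light. Cells see five compound concentrations over a 48 h exposure.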

Assay [2] relates to HeLa. To be noted: Gynecologic cancer cell panel viability, ATPlite luminescence, 48 h; series mostly up to 57.5 µM. In a few lines:
as §1
(ATP-based viability assays read luminescence as a measure of living cells.)

Assay [3] has as its system Hek293T. To be noted: Gynecologic cancer cell panel viability, ATPlite luminescence, 48 h, control line for the selectivity index; series mostly up to 57.5 µM. In a few lines:
as §1

Assay [4] concerns JEG-3. To be noted: Gynecologic cancer cell panel viability, ATPlite luminescence, 48 h; series mostly up to 57.5 µM. In a few lines:
as §1

In assay [5] the test system is Es-2. To be noted: Gynecologic cancer cell panel viability, ATPlite luminescence, 48 h; series mostly up to 57.5 µM. In a few lines: as §1
On the % scale 0 is the no-effect control and ±100 the full control effect; potency means the concentration at half of the fitted maximal effect.

Turning to `CCNC(=O)Nc1ccc(-c2nc3c(c(N4CCOCC4C)n2)CCN(C2COC2)C3)cc1` (stereo not drawn), the Potency entry in assay [1], in assay [2] and in assay [4] was “inactive” throughout. Moreover, the Potency in assay [3] was 2.82 µM (active).
Regarding `CCC(C)(OC(C)=O)C(=O)O[C@H]1[C@H](OC(C)=O)[C@]2(CO)[C@H](O)[C@H](O)[C@]3(C)C(=CCC4[C@@]5(C)CC[C@H](O[C@@H]6O[C@H](C(=O)O)[C@@H](O)[C@H](O[C@@H]7OC[C@H](O)[C@H](O[C@@H]8OC[C@H](O)[C@H](O)[C@H]8O)[C@H]7O)[C@H]6O[C@@H]6O[C@H](CO)[C@@H](O)[C@H](O)[C@H]6O)C(C)(C)C5CC[C@]43C)[C@@H]2CC1(C)C` (stereo partly drawn), the activity change, negative = cytotoxicity is -8.22% [at 6.55 µM] in assay [5], -8.59% [at 6.55 µM] in assay [2], -17.4% [at 6.55 µM] in assay [3] and -1.81% [at 6.55 µM] in assay [4].
`Cc1ccc(-c2c(C(=O)CCl)n(CCCO)c3ncnc(N)c23)cc1`: the Potency entry in assay [1], in assay [2], in assay [3] and in assay [4] was “inactive” in each case.
With `C=C(C)C(=O)O[C@H]1C[C@@](C)(O)C2(O)CCC(C)(/C=C3/OC(=O)C(COC)=C31)O2` (stereo partly drawn), in assay [5], the Potency is 11.2 µM (active). In assay [2], the Potency result was “inactive”.
In the case of `COCCNCc1ccc(-c2cc3nccc(Oc4ccc(NC(=O)C5(C(=O)Nc6ccc(F)cc6)CC5)cc4F)c3s2)nc1`, the Potency entry in assay [5] is “inactive”.
As for `C=C(C=O)[C@]1(O)C[C@@]2(C)C(=CC1=O)C=C[C@H](OC(=O)/C=C/C=C/[C@H](C)CC)[C@@H]2C`, the Potency entry in assay [1], in assay [5], in assay [2] and in assay [4] was “inactive” in each case.
Take `C=C1C(=O)O[C@H]2C[C@@H](C)[C@@H]3CCC(=O)[C@@]3(C)C[C@H]12`: the values for the Potency in assay [1], in assay [3] and in assay [4] were 7.94 µM (active), 25.1 µM (active) and 15.8 µM (active), respectively. For the same molecule, the Potency result in assay [2] is “inactive”.
As to `C=C1C(=O)OC2/C=C(\COC(C)=O)CC/C=C(\C=O)CC(OC(=O)CC(C)C)C12` (stereo not drawn), the Potency result in assay [1] and in assay [2] was “inactive” each time. Besides, the Potency in assay [3] is 8.91 µM (active).
In the case of `Cc1ccc(C)c(-c2cc(C(F)(F)F)nn2-c2ccc(S(N)(=O)=O)cc2)c1`, in assay [1], the Potency result was “inactive”. The Potency in assay [2] is 31.6 µM (active).
Take `CCn1c(-c2nonc2N)nc2c(C#CC(C)(C)O)ncc(OCC3CCCNC3)c21` (stereo not drawn): the Potency entry in assay [5], in assay [2] and in assay [4] was “inactive” each time.
As to `CN(C)Cc1ccc(-c2cnn3c(-c4cccc(NC(=O)c5cccc(C(F)(F)F)c5)c4)ccnc23)cc1`, the Potency result in assay [5] and in assay [2] was “inactive” throughout.
Take `Cc1ccc(NC(=O)c2ccc(CN3CCNCC3)cc2)cc1Nc1nccc(-c2cccnc2)n1`: the Potency in assay [1] was 17.8 µM (active); in assay [5] it was 15.8 µM (active); in assay [3] it was 11.2 µM (active); in assay [4], 17.8 µM (active).
`COC(C)(C)CCn1nc(Nc2c(C)cccc2C)c2cnc(Nc3ccc(OCCN4CCCC4)c(F)c3)nc21`: the Potency in assay [5] is 15.8 µM (active).
For `c1ccc(-c2cnn3cc(-c4ccc(OCCN5CCOCC5)cc4)cnc23)cc1`, the Potency entry in assay [1], in assay [2] and in assay [4] was “inactive” each time.
In the case of `CC(=O)O[C@H]1CC(C)(C)CC2[C@]13CO[C@@]21CCC2[C@@]4(C)CC[C@H](O[C@@H]5OC[C@H](O[C@@H]6O[C@H](CO)[C@@H](O)[C@H](O)[C@H]6O[C@@H]6OC[C@@H](O[C@@H]7O[C@H](CO)[C@@H](O)[C@H](O)[C@H]7O)[C@H](O)[C@H]6O)[C@H](O)[C@H]5O[C@@H]5O[C@H](CO)[C@@H](O)[C@H](O)[C@H]5O)[C@@](C)(CO)C4CC[C@@]2(C)[C@]1(C)C[C@H]3O` (stereo partly drawn), the activity change, negative = cytotoxicity in assay [1] is -12% [at 6.55 µM]; in assay [2], -20% [at 6.55 µM]. Moreover, the Potency in assay [3] was 2.82 µM (active).
Regarding `C=C1C(=O)OC2/C=C(\COC(C)=O)CC/C=C(\C=O)CC(OC(=O)C(C)CC)C12` (stereo not drawn), the Potency entry in assay [1] and in assay [2] was “inactive” in each case.
Turning to `O=C(Nc1ccc(C(O)(C(F)(F)F)C(F)(F)F)cc1)c1ccc(C(F)(F)F)cc1`, the Potency result in assay [4] is “inactive”.
In the case of `CN(C)C(=O)COC(=O)c1cc(-c2ccc(C3CCNCC3)cc2)c2ccc(-c3ccc(C(F)(F)F)cc3)cc2c1`, the Potency result in assay [5], in assay [3] and in assay [4] was “inactive” in each case.
Consider `COc1cc(-n2cnc3cc(-c4ccc(Cl)cc4)sc3c2=O)ccc1OCCN1CCCC1`, for which the Potency result in assay [2] and in assay [4] was “inactive” each time.
Regarding `Oc1ccc(-c2cnc3ccc(NCc4ccco4)nn23)cc1`, the Potency result in assay [4] was “inactive”.
With `O=C(CCl)Nc1cccc(NC2=NS(=O)(=O)c3ccccc32)c1`, the Potency entry in assay [5] and in assay [4] was “inactive” throughout.
On to `Nc1ncnc2c1c(-c1ccc(Oc3ccccc3)cc1)nn2[C@@H]1CCCNC1`, for which the Potency result in assay [2] and in assay [4] was “inactive” throughout.
As to `O=C(Nc1ccc(N2C(=O)[C@@H]3[C@H](C2=O)[C@@H]2C=C[C@H]3C2)c(Cl)c1)c1ccccn1`, the Potency entry in assay [2] was “inactive”.
For `CC(O)(C(=O)O)C1CCC2(C)C1CCC1(C)C2CCC2C3(C)CCC(O)C(C)(COC4OC(CO)C(O)C(O)C4O)C3CCC21C` (stereo not drawn), in assay [3], the Potency was 10 µM (active).
Regarding `COc1c(C)cnc(Cn2cc(C#CCC(C)(C)O)c3c(Cl)nc(N)nc32)c1C`, the Potency result in assay [2] was “inactive”. Also, in assay [3], the Potency is 0.282 µM (active).
With `CCCc1cc(C)[nH]c(=O)c1CNC(=O)c1cc(-c2ccnc(N3CCN(C)CC3)c2)cc2c1cnn2C(C)C`, in assay [2], the Potency is 35.5 µM (active).
Consider `Cc1nc2ccc(-n3ncc(C(=O)c4cc5ccccc5[nH]4)c3N)cc2[nH]1`, for which the Potency in assay [2] was 28.2 µM (active); in assay [3], 14.1 µM (active).
`C=CC(=O)Nc1ccc2ncnc(Nc3cccc(Br)c3)c2c1`: the Potency entry in assay [2] and in assay [3] was “inactive” throughout.
Regarding `Oc1cccc(C2NC(=S)Nc3cccc(F)c32)c1` (stereo not drawn), the Potency in assay [4] is 22.4 µM (active).
Regarding `C=C1C(=O)O[C@@H]2C(OC(=O)/C(C)=C\C)/C(C)=C\C(=O)/C=C(\C)C[C@H](O)[C@@H]12` (stereo partly drawn), in assay [2], the Potency result was “inactive”. Also, the Potency in assay [3] was 11.2 µM (active).
On to `CN1CCN(c2ccc(OC(F)(F)F)c(Nc3ncc4c(n3)-c3c(c(C(N)=O)nn3CCO)CC4)c2)CC1`, for which the Potency in assay [2] was 0.224 µM (active).
Consider `COc1cc(CCC2=NN=C(NC(=O)c3ccc(N4C[C@@H](C)N[C@@H](C)C4)cc3)C2)cc(OC)c1`, for which the Potency in assay [2] was 20 µM (active).
The same measure, in the same setting: with `COc1ccc(CCc2nc3c(C)c(-c4c(C)noc4C)c(C)cc3n2CCN2CCOCC2)cc1` the entry was “inactive”.
As to `COc1ccc(-c2ccc3c(N4CCOCC4C)nc(N4CCOCC4C)nc3n2)cc1CO` (stereo not drawn), the Potency in assay [5] is 0.282 µM (active); in assay [3], 0.316 µM (active). Moreover, in assay [4], the Potency entry is “inactive”.
As for `COc1cc(O)c2c(c1)C1OC1C[C@H](O)[C@H](O)C(=O)/C=C\C[C@H](C)OC2=O` (stereo partly drawn), the Potency entry in assay [2] is “inactive”.
Turning to `COc1cccc(-c2cc(F)ccc2C2Cc3nc(N)nc(C)c3C(=O)N2)n1` (stereo not drawn), the Potency in assay [3] was 0.282 µM (active).
Regarding `CC(C)=CCCC1(C)/C=C/C(OC(=O)C=C(C)C)C(C)(O)/C=C/C(=O)/C(CO)=C\C1` (stereo not drawn), the Potency in assay [3] was 8.91 µM (active).
For `CCN(Cc1cc(Nc2nc(C)cn3c(-c4cn[nH]c4)cnc23)sn1)C(C)(C)CO`, the Potency was 3.16 µM (active) in assay [5] and 3.55 µM (active) in assay [3].
Consider `C=C1C(=O)O[C@@H]2[C@H]3C(C)=CC(=O)C3=C(C)CC[C@@H]12`, for which the Potency result in assay [2] was “inactive”.
Take `O=c1ccc2ccc(OCCCCN3CCN(c4cccc5sccc45)CC3)cc2[nH]1`: the Potency result in assay [2] and in assay [4] was “inactive” throughout.

For the origin of these results see PubChem BioAssay (NCATS).
